Measured values as given in PubChem BioAssay (Tox21).
The source made the active and inactive calls. Calls come from the whole dose curve; as a rule, active = well fitted curve in the direction sought with a large enough effect in the repeat runs; inconclusive = weak or mixed curves; inactive = flat fitted curve, though single readings scatter.

Assay: qHTS assay to test for compound auto fluorescence at 535 nm (green) in HEK293 cell free culture (AID 720682)
Conditions: cell-free medium, green autofluorescence 485/535 nm; series mostly up to 91.3 µM
Method in brief: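 Steps: dispense DMEM/10% FBS into empty wells; pin in compound or DMSO; measure fluorescence at 485/535 nm. Values are fluorescein equivalents.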

| SMILES | outcome |
| --- | --- |
| ClC=C(Cl)Cl | inactive |
| CC(c1ccc(O)cc1)(c1ccc(O)cc1)c1ccc(O)cc1 | inactive |
| C=CC(C)=O | inactive |
| CC1CC(CC2CCC(N)C(C)C2)CCC1N (configuration not stated) | inactive |
| CCN(C)N=O | inactive |
| II | inactive |
| O=NN1CCNCC1 | inactive |
| CCCCNP(N)(N)=S | inactive |
| c1ccc(C2CC2)c(OCC2=NCCN2)c1 | inactive |
| CCOP(=S)(OCC)Oc1nc(Cl)c(Cl)cc1Cl | inactive |
| CCCCCCC#N | inactive |
| Cn1sc(Cl)cc1=O | inactive |
| CCCCCCCCOC(=O)c1ccc(C(=O)OCCCCCCCC)c(C(=O)OCCCCCCCC)c1 | inactive |
| O=NN1CCCCCC1 | inactive |
| CCOc1nc(F)cc2nc(S(=O)(=O)Nc3c(Cl)cccc3Cl)nn12 | inactive |
| CCBr | inactive |
| Brc1ccc(Oc2ccccc2)cc1 | inactive |

| SMILES | outcome |
| --- | --- |
| Cc1ccc2ccccc2c1 | inactive |
| N#CCc1ccccc1 | inactive |
| CC/C(=N\OC/C=C/Cl)C1=C(O)CC(C2CCOCC2)CC1=O (configuration not stated) | inactive |
| N#Cc1cc(I)c(O)c(I)c1 | inactive |
| COC(=O)C(Cl)C(=O)OC | inactive |
| O=[N+]([O-])c1ccccc1CCl | inactive |
| COc1cc(CC(C)N)cc2c1OCO2 (configuration not stated) | inactive |
| Nc1nc(=S)[nH][nH]1 | inactive |
| Nc1nc(N)nc(N)n1 | inactive |
| COCC(C)N(C(=O)CCl)c1c(C)csc1C (configuration not stated) | inactive |
| c1ccc(CN2CCNCC2)cc1 | inactive |
| CCCCCCCCCC(=O)O[C@H]1CC[C@H]2[C@@H]3CCC4=CC(=O)CC[C@@H]4[C@H]3CC[C@]12C | inactive |
| C=CCC1([C@H](C)CCC)C(=O)NC(=O)NC1=O | inactive |
| CCOP(=O)(OCC)SCCSCC | inactive |
| Cc1cc(=O)[nH]o1 | inactive |
| IC(I)=C(I)I | inactive |
| CN1C(=O)NC(=O)C(C)(C2=CCCCC2)C1=O (configuration not stated) | inactive |

Assay: qHTS assay to test for compound auto fluorescence at 590 nm (red) in HEK293 cell free culture (AID 720683)
Conditions: cell-free medium autofluorescence, Ex540/Em590 red; series mostly up to 91.3 µM
Method in brief: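 Cell-free wells of DMEM with 10% FBS received compound, and intrinsic fluorescence was read at excitation/emission 540/590 nm. Values expressed as equivalence to Rose Bengal sodium.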

| SMILES | outcome |
| --- | --- |
| ClC=C(Cl)Cl | inactive |
| CC(c1ccc(O)cc1)(c1ccc(O)cc1)c1ccc(O)cc1 | inactive |
| C=CC(C)=O | inactive |
| CC1CC(CC2CCC(N)C(C)C2)CCC1N (configuration not stated) | inactive |
| CCN(C)N=O | inactive |
| II | inactive |
| O=NN1CCNCC1 | inactive |
| CCCCNP(N)(N)=S | inactive |
| c1ccc(C2CC2)c(OCC2=NCCN2)c1 | inactive |
| CCOP(=S)(OCC)Oc1nc(Cl)c(Cl)cc1Cl | inactive |
| CCCCCCC#N | inactive |
| Cn1sc(Cl)cc1=O | inactive |
| CCCCCCCCOC(=O)c1ccc(C(=O)OCCCCCCCC)c(C(=O)OCCCCCCCC)c1 | inactive |
| O=NN1CCCCCC1 | inactive |
| CCOc1nc(F)cc2nc(S(=O)(=O)Nc3c(Cl)cccc3Cl)nn12 | inactive |
| CCBr | inactive |
| Brc1ccc(Oc2ccccc2)cc1 | inactive |

| SMILES | outcome |
| --- | --- |
| Cc1ccc2ccccc2c1 | inactive |
| N#CCc1ccccc1 | inactive |
| CC/C(=N\OC/C=C/Cl)C1=C(O)CC(C2CCOCC2)CC1=O (configuration not stated) | inactive |
| N#Cc1cc(I)c(O)c(I)c1 | inactive |
| COC(=O)C(Cl)C(=O)OC | inactive |
| O=[N+]([O-])c1ccccc1CCl | inactive |
| COc1cc(CC(C)N)cc2c1OCO2 (configuration not stated) | inactive |
| Nc1nc(=S)[nH][nH]1 | inactive |
| Nc1nc(N)nc(N)n1 | inactive |
| COCC(C)N(C(=O)CCl)c1c(C)csc1C (configuration not stated) | inactive |
| c1ccc(CN2CCNCC2)cc1 | inactive |
| CCCCCCCCCC(=O)O[C@H]1CC[C@H]2[C@@H]3CCC4=CC(=O)CC[C@@H]4[C@H]3CC[C@]12C | inactive |
| C=CCC1([C@H](C)CCC)C(=O)NC(=O)NC1=O | inactive |
| CCOP(=O)(OCC)SCCSCC | inactive |
| Cc1cc(=O)[nH]o1 | inactive |
| IC(I)=C(I)I | inactive |
| CN1C(=O)NC(=O)C(C)(C2=CCCCC2)C1=O (configuration not stated) | inactive |

Assay: qHTS assay to test for compound auto fluorescence at 590 nm (red) in HepG2 cell free culture (AID 720684)
Conditions: cell-free medium autofluorescence, red 540/590 nm; series mostly up to 91.3 µM
Method in brief: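 Compounds are added to culture medium (MEM, 10% FBS) lacking cells, then fluorescence is read at excitation 540 nm, emission 590 nm, with Rose Bengal sodium as the equivalency standard.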

| SMILES | outcome |
| --- | --- |
| ClC=C(Cl)Cl | inactive |
| CC(c1ccc(O)cc1)(c1ccc(O)cc1)c1ccc(O)cc1 | inactive |
| C=CC(C)=O | inactive |
| CC1CC(CC2CCC(N)C(C)C2)CCC1N (configuration not stated) | inactive |
| CCN(C)N=O | inactive |
| II | inactive |
| O=NN1CCNCC1 | inactive |
| CCCCNP(N)(N)=S | inactive |
| c1ccc(C2CC2)c(OCC2=NCCN2)c1 | inactive |
| CCOP(=S)(OCC)Oc1nc(Cl)c(Cl)cc1Cl | inactive |
| CCCCCCC#N | inactive |
| Cn1sc(Cl)cc1=O | inactive |
| CCCCCCCCOC(=O)c1ccc(C(=O)OCCCCCCCC)c(C(=O)OCCCCCCCC)c1 | inactive |
| O=NN1CCCCCC1 | inactive |
| CCOc1nc(F)cc2nc(S(=O)(=O)Nc3c(Cl)cccc3Cl)nn12 | inactive |
| CCBr | inactive |
| Brc1ccc(Oc2ccccc2)cc1 | inactive |

| SMILES | outcome |
| --- | --- |
| Cc1ccc2ccccc2c1 | inactive |
| N#CCc1ccccc1 | inactive |
| CC/C(=N\OC/C=C/Cl)C1=C(O)CC(C2CCOCC2)CC1=O (configuration not stated) | inactive |
| N#Cc1cc(I)c(O)c(I)c1 | inactive |
| COC(=O)C(Cl)C(=O)OC | inactive |
| O=[N+]([O-])c1ccccc1CCl | inactive |
| COc1cc(CC(C)N)cc2c1OCO2 (configuration not stated) | inactive |
| Nc1nc(=S)[nH][nH]1 | inactive |
| Nc1nc(N)nc(N)n1 | inactive |
| COCC(C)N(C(=O)CCl)c1c(C)csc1C (configuration not stated) | inactive |
| c1ccc(CN2CCNCC2)cc1 | inactive |
| CCCCCCCCCC(=O)O[C@H]1CC[C@H]2[C@@H]3CCC4=CC(=O)CC[C@@H]4[C@H]3CC[C@]12C | inactive |
| C=CCC1([C@H](C)CCC)C(=O)NC(=O)NC1=O | inactive |
| CCOP(=O)(OCC)SCCSCC | inactive |
| Cc1cc(=O)[nH]o1 | inactive |
| IC(I)=C(I)I | inactive |
| CN1C(=O)NC(=O)C(C)(C2=CCCCC2)C1=O (configuration not stated) | inactive |
